In the antibiotic and cytotoxicity screens of Wong et al. (2023):
Out of some 39,000 compounds screened, about 500 (1.3%) were called active. The list comes from a sample in which actives are over-represented; it also holds similar structures and randomly drawn compounds.

Tested on: S. aureus RN4220
Experiment: growth inhibition call (relative growth <= 0.2)
Details: 50 µM

Compound	growth inhibition call
CCCC#Cc1ccc2c(c1)O[C@@H](CN(C)S(=O)(=O)c1cccc(F)c1)[C@@H](C)CN([C@H](C)CO)S2(=O)=O	inactive
NCC[C@H]1CC[C@@H](NC(=O)Nc2ccc(F)cc2)[C@@H](CO)O1	inactive
C[C@H](CO)N1C[C@H](C)[C@@H](CN(C)C(=O)Nc2ccc3c(c2)OCCO3)OCc2cn(nn2)CCCC1=O	inactive
CC1C(NC(=O)C(=NOC(C)(C)C(=O)O)c2csc(N)n2)C(=O)N1S(=O)(=O)O (centres undefined)	inactive
CO[C@@H]1[C@@H](OC(=O)c2ccc(C)[nH]2)[C@@H](O)[C@@H](Oc2ccc3c(c2C)OC(=O)[C@H](NC(=O)c2[nH]cc(CC(=O)Nc4cc5ccc(O[C@@H]6OC(C)(C)[C@H](OC)[C@@H](OC(=O)c7ccc(C)[nH]7)[C@H]6O)c(C)c5oc4=O)c2C)C3)CC1(C)C	inactive
C[C@H](CO)N1C[C@H](C)[C@@H](CN(C)Cc2ccccc2)Oc2ccc(NC(=O)Nc3ccc(C(F)(F)F)cc3)cc2C1=O	inactive
CNC[C@@H]1OCCCC[C@@H](C)Oc2ccc(NC(=O)Nc3ccc(C(F)(F)F)cc3)cc2C(=O)N([C@@H](C)CO)C[C@H]1C	inactive
CC(C)N1C[C@H](C)[C@@H](CN(C)Cc2ccc(Oc3ccccc3)cc2)Oc2c(NC(=O)C3CCNCC3)cccc2C1=O	active
C[C@H]1CN([C@@H](C)CO)C(=O)c2cc(NC(=O)CCN3CCOCC3)ccc2O[C@@H]1CN(C)Cc1ccc2c(c1)OCO2	inactive
CC1c2cccc(O)c2C(=O)C2=C(O)C3(O)C(=O)C(C(N)=O)=C(O)C(N(C)C)C3C(O)C21.Cl (centres undefined)	inactive
CC(OC1OCCN(C(C)c2nc(=O)[nH][nH]2)C1c1ccc(F)cc1)c1cc(C(F)(F)F)cc(C(F)(F)F)c1 (centres undefined)	inactive
COc1ccc(CN(C)C[C@@H]2Oc3c(NC(=O)c4ccc(-c5nccs5)cc4)cccc3C(=O)N([C@@H](C)CO)C[C@H]2C)cc1	inactive
CC(C)NC(=O)N(C)C[C@H]1Oc2ccc(NC(=O)CCC(F)(F)F)cc2C(=O)N([C@H](C)CO)C[C@@H]1C	inactive
Cc1ccc(-n2cnc3cc(NCc4cccs4)ccc32)cc1	inactive
C=C[C@]1(C)C[C@@H](OC(=O)CS[C@@H]2C[C@H]3CC[C@@H](C2)N3C)[C@]2(C)[C@H](C)CC[C@]3(CCC(=O)[C@H]32)[C@@H](C)[C@@H]1O	active
O=C(N[C@@H](c1ccc(F)cc1)c1ccc2ccccc2n1)C1CCN(CCOc2ccc(F)cc2)CC1	active
COc1ccc2cc(-c3cc(-c4cc(Cl)cc(Cl)c4)nn3[C@@H](C)c3ccc(C(=O)NCCC(=O)O)cc3)ccc2c1	inactive
OCCOCc1nnn2c1CN(c1ncccn1)CCC2	inactive
C[C@@H]1CN([C@@H](C)CO)C(=O)c2cccc(NS(C)(=O)=O)c2O[C@@H]1CN(C)C(=O)Nc1ccc2c(c1)OCO2	inactive
CC(=O)NC[C@H]1CN(c2ccc(N3CCN(C(=O)CO)CC3)c(F)c2)C(=O)O1	active
Cc1noc(C)c1S(=O)(=O)N(C)C[C@H]1Oc2ccc(NC(=O)CCC(F)(F)F)cc2CC(=O)N([C@H](C)CO)C[C@H]1C	inactive
C[C@H]1CN([C@@H](C)CO)C(=O)c2cc(NC(=O)Nc3cccc4ccccc34)ccc2O[C@H]1CN(C)C(=O)Nc1ccccc1	inactive
O=C1OC2(c3ccccc31)c1cc(I)c(O)c(I)c1Oc1c2cc(I)c(O)c1I	active

Compound	growth inhibition call
C[C@@H]1CCCCO[C@H](CN(C)C(=O)Nc2ccc(C(F)(F)F)cc2)[C@@H](C)CN([C@H](C)CO)C(=O)c2cc(NC(=O)Cc3ccccc3)ccc2O1	inactive
O=C(C[C@H]1CC[C@@H]2[C@H](COC[C@@H](O)CN2C(=O)Nc2cc(Cl)cc(Cl)c2)O1)N1CCOCC1	inactive
Cc1ccc(C)c(OCCCC(C)(C)C(=O)O)c1	inactive
O=C(C[C@@H]1CC[C@@H]2[C@H](COC[C@@H](O)CN2C(=O)c2ccccc2F)O1)N1CCN(c2ccccc2)CC1	inactive
CC[C@@H](C)CCCCC(=O)N[C@@H](CCN)C(=O)N[C@H](C(=O)N[C@@H](CCN)C(=O)N[C@H]1CCNC(=O)[C@H]([C@@H](C)O)NC(=O)[C@H](CCN)NC(=O)[C@H](CCN)NC(=O)[C@H](CC(C)C)NC(=O)[C@@H](Cc2ccccc2)NC(=O)[C@@H](CCN)NC1=O)[C@@H](C)O	inactive
CC(=O)c1c(O)c(C)c(O)c2c1OC1=CC(=O)C(C(C)=O)C(=O)C12C (centres undefined)	active
C[C@@H]1CCCCO[C@H](CN(C)S(=O)(=O)c2cn(C)cn2)[C@H](C)CN([C@H](C)CO)C(=O)c2cc(N(C)C)ccc2O1	inactive
CCN(CCCc1ccccc1)CCCc1ccccc1.O=C(O)CC(O)(CC(=O)O)C(=O)O	inactive
C[C@H](CO)N1C[C@H](C)[C@H](CN(C)Cc2ccccc2)Oc2ccc(NC(=O)CCN3CCOCC3)cc2CC1=O	inactive
C/C=C(/C)C(=O)O[C@H]1[C@@H](OC(C)=O)[C@@]2(CO)[C@@H](O)C[C@@]3(C)C(=CC[C@H]4[C@@]5(C)CC[C@@H](O[C@H]6O[C@H](C(=O)O)[C@@H](O[C@H]7O[C@@H](CO)[C@@H](O)[C@@H](O)[C@@H]7O)[C@@H](O)[C@@H]6O[C@H]6O[C@@H](CO)[C@@H](O)[C@@H](O)[C@@H]6O)[C@@](C)(CO)[C@@H]5CC[C@]43C)[C@@H]2CC1(C)C	inactive
COc1ccc2c3c([nH]c2c1)[C@@H](CO)N(C[C@]13CCN(CC1)CC1CCCCC1)C(=O)Nc1cccc(c1)F	active
OCc1c[nH]c2ccccc12	inactive
COc1cc(O)c(C(=O)O)c(O)c1	inactive
Cc1noc(C)c1NC(=O)N[C@@H]1CC[C@H](CC(=O)N2CCN(C)CC2)O[C@H]1CO	inactive
C[C@@H]1CN([C@@H](C)CO)C(=O)c2cccc(NC(=O)Nc3ccc(C(F)(F)F)cc3)c2O[C@H]1CN(C)C(=O)Nc1ccc(F)cc1	active
CCNC(=O)C[C@@H]1CC[C@H](NC(=O)C2CCOCC2)[C@@H](CO)O1	inactive
CO[C@H]1CN(C)C(=O)c2ccc(NS(=O)(=O)c3ccccc3C)cc2OC[C@@H](C)N(S(C)(=O)=O)C[C@@H]1C	inactive
O=C(C[C@H]1CC[C@@H]2[C@H](COC[C@@H](O)CN2C(=O)Nc2ccc(Cl)c(Cl)c2)O1)NCc1ccc(Cl)c(Cl)c1	inactive
C[C@H](CO)N1C[C@H](C)[C@H](CN(C)Cc2ccncc2)Oc2ccc(NC(=O)Nc3ccc(C(F)(F)F)cc3)cc2C1=O	inactive
C[C@H]1CN([C@@H](C)CO)C(=O)Cc2cc(NS(C)(=O)=O)ccc2O[C@H]1CN(C)S(=O)(=O)c1ccccc1	inactive
C[C@@H]1CN([C@H](C)CO)C(=O)c2cccc(NC(=O)Nc3ccc(C(F)(F)F)cc3)c2O[C@@H]1CN(C)C(=O)Nc1ccc2c(c1)OCO2	inactive
C[C@@H]1CN([C@@H](C)CO)C(=O)CCCn2cc(nn2)CO[C@@H]1CN(C)Cc1ccc(C(=O)Nc2ccccc2N)cc1	inactive
C[C@H](CO)N1C[C@H](C)[C@H](CN(C)C(=O)c2ccccc2)OCCCC[C@H](C)Oc2ccc(NC(=O)CCC(F)(F)F)cc2C1=O	inactive

Compound	growth inhibition call
COc1ccc(NC(=O)N(C)C[C@H]2Oc3ccc(NS(=O)(=O)c4c(C)noc4C)cc3CC(=O)N([C@@H](C)CO)C[C@@H]2C)cc1	inactive
Cc1ccc(S(=O)(=O)Nc2ccc3c(c2)C(=O)N([C@H](C)CO)C[C@H](C)[C@H](CN(C)C(=O)Nc2c(C)noc2C)OCCCC[C@H](C)O3)cc1	inactive
CN(C)[C@@H]1C(=O)[C@@H](C(N)=O)C(=O)[C@@]2(O)C(=O)[C@H]3C(=O)c4c(O)cccc4C[C@H]3C[C@@H]12	inactive
C[C@H]1CN([C@@H](C)CO)C(=O)c2cc(NS(C)(=O)=O)ccc2O[C@@H]1CN(C)C(=O)Nc1ccc(F)cc1	inactive
C#CCN([C@H](/C=C/C1CC1)[C@@H](O)Cc1ccccc1)[C@@H](Cc1ccc(-n2cc(C(=O)NO)nn2)cc1)C(=O)OC	inactive
C=CCOC(=O)[C@@H]1[C@H]2C(=O)O[C@H](c3ccccc3)[C@H](c3ccccc3)N2[C@H](c2ccc(OCCOC(=O)[C@@H]3C[C@@H]4C(=O)N[C@@H](Cc5ccccc5)C(=O)N4[C@@H]3c3ccc(O)cc3)cc2)[C@@]12C(=O)Nc1ccccc12	inactive
Nc1ncnc2c1ncn2[C@@H]1O[C@H](CO)[C@@H](O)[C@@H]1O	inactive
COc1ccc(CN(C)C[C@H]2Oc3ccc(NC(=O)Cn4cnnn4)cc3C(=O)N([C@@H](C)CO)C[C@H]2C)cc1	inactive
CC1(C)SC2C(NC(=O)C(N)c3ccc(O)cc3)C(=O)N2C1C(=O)O (centres undefined)	active
CC(C)NC(=O)N(C)C[C@@H]1OCCCC[C@@H](C)Oc2ccc(NS(=O)(=O)c3cn(C)cn3)cc2C(=O)N([C@H](C)CO)C[C@H]1C	inactive
C[C@H](CO)N1C[C@H](C)[C@H](CN(C)S(=O)(=O)c2ccc(F)cc2)Oc2ncc(-c3ccncc3)cc2C1=O	inactive
CN1CCN(C(=O)C[C@@H]2CC[C@H]3[C@@H](COC[C@H](O)CN3C(=O)Nc3cc(Cl)cc(Cl)c3)O2)CC1	inactive
CO[C@H](CN(C)C(=O)c1ccccc1F)[C@@H](C)CN([C@@H](C)CO)S(=O)(=O)c1ccc(Cl)cc1	inactive
COc1ccc(NC(=O)Nc2cccc3c2O[C@H](CN(C)Cc2ccc(-c4ccccc4)cc2)[C@H](C)CN([C@H](C)CO)C3=O)cc1	inactive
CS(=O)(=O)N1[C@@H]2c3ccc(-c4cccc(F)c4)c(=O)n3C[C@H]1[C@H](CO)[C@H]2C(=O)N1CCOCC1	inactive
CN(C)CCC=C1c2ccccc2CCc2ccccc21.Cl	inactive
NC(C(=O)NC1C(=O)N2C(C(=O)O)=C(Cl)CSC12)c1ccccc1 (centres undefined)	active
CO[C@@H]1CN(C)C(=O)c2ccc(NC(=O)C3CC3)cc2OC[C@H](C)N(C(=O)Cc2ccccn2)C[C@H]1C	inactive
CO/N=C(\C(=O)N[C@@H]1C(=O)N2C(C(=O)O)=C(C[N+]3(C)CCCC3)CS[C@H]12)c1csc(N)n1	active
CCO[C@@H]1OC(C(=O)N2CCOCC2)=C[C@H](c2ccccc2)[C@H]1CCCOC(=O)NCCCCCC(=O)NO	inactive
CCCCCC(=O)Cc1cc(O)cc(O)c1C(=O)Oc1cc(CC(=O)CCCCC)c(C(=O)O)c(OC)c1	active
C[C@H](CO)N1C[C@H](C)[C@H](CN(C)Cc2ccc(C(=O)O)cc2)OCCCC[C@H](C)Oc2ccc(NS(=O)(=O)c3ccc(F)cc3)cc2C1=O	inactive
COc1ccccc1CNC(=O)C[C@H]1CC[C@H]2[C@@H](COC[C@H](O)CN2C(=O)Nc2ccc(Cl)cc2)O1	active
